# This is a sample that favours compounds with a hit; in the whole collection about 4.8% have one here.
# Calb FLC = affects C. albicans growth with fluconazole. 300,000 compounds, 0.57% hits. growth inhibition, % (no concentration beside the values). C. albicans CaCi-2 (fluconazole-resistant clinical isolate) + fluconazole, Alamar Blue growth, 48 h. AID 1979;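 active = growth inhibition above about 58% in most replicates, limit read from the data, passing the limit was not always enough; inconclusive = exactly half the replicates above a set limit; inactive = most replicates below a set limit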;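 also: all wells also contain fluconazole at 8 µg/ml as a sub-toxic cotreatment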
# Beta cell apopt = blocks beta cell apoptosis; INS-1E cytokine-induced death, ATP luminescence, 48 h; percent of positive-control rescue, neutral wells zero; protection from apoptosis, % (test concentration not listed); 300,000 compounds, 0.8% hits;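 active = Every replicate reaches about 75%, or at least half do and their mean reaches it too, limit read from the data; inconclusive = At least half of replicates reach the limit but their mean does not; inactive = Under half of replicates reach the limit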;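 also: higher means more ATP so stronger rescue from cytokine killing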
# Mdm2-MdmX inh = human Mdm2/MdmX binding inhibition; 330,000 compounds, 3% hits; O15151+Q00987; inhibition, % at 8 µM; SaOS-2 split-luciferase Mdm2/MdmX complementation, luminescence; AID 485346;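 active = inhibition of at least 50% at 8 µM in the primary screen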
# Target sequence (O15151 whole entry, looked up): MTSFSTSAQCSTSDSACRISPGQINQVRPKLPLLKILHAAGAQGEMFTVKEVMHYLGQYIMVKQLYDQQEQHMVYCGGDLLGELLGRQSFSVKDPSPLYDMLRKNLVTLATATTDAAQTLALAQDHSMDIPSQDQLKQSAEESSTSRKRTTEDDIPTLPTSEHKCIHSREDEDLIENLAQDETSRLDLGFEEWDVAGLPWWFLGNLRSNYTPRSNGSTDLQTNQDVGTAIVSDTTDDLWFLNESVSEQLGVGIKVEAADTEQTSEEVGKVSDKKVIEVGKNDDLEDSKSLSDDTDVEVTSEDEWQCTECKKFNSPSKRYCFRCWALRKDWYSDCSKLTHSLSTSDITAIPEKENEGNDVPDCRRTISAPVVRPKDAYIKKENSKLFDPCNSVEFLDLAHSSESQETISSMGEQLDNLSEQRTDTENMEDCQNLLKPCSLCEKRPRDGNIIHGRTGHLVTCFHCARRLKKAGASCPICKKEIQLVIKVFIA
# Target sequence (Q00987 whole entry, looked up): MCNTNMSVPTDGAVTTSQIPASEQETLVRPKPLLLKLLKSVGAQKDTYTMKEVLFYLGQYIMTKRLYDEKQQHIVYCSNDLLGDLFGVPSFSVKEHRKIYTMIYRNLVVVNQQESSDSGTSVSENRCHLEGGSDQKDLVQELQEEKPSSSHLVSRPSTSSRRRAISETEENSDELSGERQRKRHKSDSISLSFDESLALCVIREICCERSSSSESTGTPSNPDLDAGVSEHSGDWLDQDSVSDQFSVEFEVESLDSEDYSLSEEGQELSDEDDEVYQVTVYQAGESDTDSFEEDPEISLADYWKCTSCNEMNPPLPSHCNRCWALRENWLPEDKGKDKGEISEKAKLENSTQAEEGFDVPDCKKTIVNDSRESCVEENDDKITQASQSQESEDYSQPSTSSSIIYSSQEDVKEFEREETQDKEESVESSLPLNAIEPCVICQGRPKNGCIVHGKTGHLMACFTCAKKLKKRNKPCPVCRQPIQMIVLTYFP
# CSC inhib = blocks cancer stem cells; cancer stem cell-like cells viability, luminescence; inhibition, % at 7.5 µM; 300,000 compounds, 1.1% hits; in the data active = inhibition above about 75%; inconclusive = no clear call, values can overlap the other calls; tested in HMLE shEcad cells
# MPTP block = blocks calcium-induced mitochondrial swelling; isolated mouse mitochondria, Ca2+ swelling absorbance, 30 min; inhibition, % at 10 µM; 360,000 compounds, 1.4% hits; AID 602449;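 active = inhibition of 50% or more, scaled per plate between neutral and stimulator controls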
# Mdm2 MdmX conf = human Mdm2/MdmX binding inhibition, confirmed | luminescent assay | inhibition, % at 8 µM | 10,000 compounds, 55% hits | AID 489028 | shares compounds with Mdm2-MdmX inh; in the data active = inhibition above about 40%
# Full FLuc ctr = full-length luciferase inhibition in Mdm2/MdmX counter-screen. shares compounds with Mdm2-MdmX inh. SaOS-2 full-length luciferase counterscreen, luminescence. inhibition, % at 8 µM. 6,200 compounds, 77% hits. AID 504607;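 active = mean inhibition at 8 µM reaching about 37%, which flags the compound as non-specific, limit read from the data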;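 also: p53-null SaOS-2 cells with luciferase driven by a doxycycline-inducible promoter; compound on cells about two nights before reading with doxycycline added after day one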
# Numbers stand for hits; 0 = inactive; ? = inconclusive; - = not tested or not shown; + = active, no number.
SMILES,Calb FLC,Beta cell apopt,Mdm2-MdmX inh,CSC inhib,MPTP block,Mdm2 MdmX conf,others
CCc1ccc(-n2c(SCC(=O)c3ccc4c(c3)NC(=O)CO4)nc3ccccc3c2=O)cc1,0,0,64,0,0,0,
O=C(COc1ccc(C(=O)O)cc1)Nc1cccc(C(F)(F)F)c1,0,-,0,-,0,-,
CN1CCCC(OC(=O)c2ccccc2F)C1 (configuration not stated),0,0,0,0,0,-,
Cn1c(SCC(=O)c2ccc3c(c2)NC(=O)CO3)nc2ccccc21,0,0,0,0,0,-,
COc1ccc(OCCCn2cc(/C=C3/C(=N)N4C=C(C)SC4=NC3=O)c3ccccc32)cc1,0,0,65,0,0,71,Full FLuc ctr=69
Cc1ccc(-c2csc(NC(=O)c3cccc(S(=O)(=O)N4CCN(C)CC4)c3)n2)cc1,0,0,73,0,0,65,Full FLuc ctr=39
N#Cc1cccc(NC(=O)c2cc(C3CCCCN3S(=O)(=O)c3cccc4cccnc34)on2)c1 (configuration not stated),-,-,-,-,0,-,
Cc1cnn(-c2cc(N/N=C/c3ccccc3)ncn2)c1,0,0,0,0,0,-,
O=C(CN1CCCCC1)Nc1ccc(S(=O)(=O)c2ccc(NC(=O)CN3CCCCC3)cc2)cc1,-,-,-,-,0,-,
COc1cc(CNCCc2c[nH]c3ccccc23)ccc1OCc1ccccc1F,0,0,90,+,0,0,
COC(=O)C1=C(C)N(CCc2ccccc2)C(=O)C1(NS(=O)(=O)c1ccc(NC(C)=O)cc1)C(F)(F)F (configuration not stated),0,0,65,0,0,0,Full FLuc ctr=59
c1ccc(-c2ccc(-c3nc(-c4ccccn4)no3)cc2)cc1,0,0,97,0,0,89,Full FLuc ctr=0
COCCN1C(=O)CN(S(C)(=O)=O)CC1(C)C(=O)NCc1ccccc1 (configuration not stated),-,-,-,-,0,-,
CCN1CCN(Cc2ccc(NC(=O)c3ccc(C)c(NC(=O)c4ccno4)c3)cc2C(F)(F)F)CC1,0,0,63.2,0,0,42.6,Full FLuc ctr=56.7
N#CC1=C(N)Oc2cc3c(cc2C1c1ccc(Cl)cc1)OCO3 (configuration not stated),0,0,61.4,0,0,46.5,Full FLuc ctr=60.3
CNc1nc(Oc2cccc(NC(C)=O)c2)c2sccc2n1,-,-,-,-,0,-,
COc1cc(NC(=S)NC(=O)c2ccc(C(C)(C)C)cc2)ccc1NC(=O)c1cccs1,0,0,90,0,0,68,Full FLuc ctr=0
O=C(Nc1ccc(F)cc1)C(CCc1ccccc1)N1CCN(Cc2c(F)cccc2Cl)CC1 (configuration not stated),-,-,-,-,0,-,
COc1ccc(/C=C2/SC(=O)N(CCC(=O)Nc3ccc(C)cc3)C2=O)cc1OC,0,0,0,0,-,-,
CCN1C(=NCc2ccco2)N[C@@H](c2cccc(C(F)(F)F)c2)C(C(=O)OC)=C1C,-,0,56,-,0,0,
Cc1ccc2c(c1)C(=O)C(=O)N2CC1COc2ccccc2O1 (configuration not stated),0,0,0,0,0,-,
Cc1ccc(Nc2nc(-c3ccc(S(=O)(=O)N4CCOCC4)cc3)cs2)cc1Cl,0,0,63,0,0,0,
COc1cccc(C(=O)Nc2nc(-c3ccc(S(=O)(=O)N4CCOCC4)cc3)cs2)c1,0,0,58,0,0,0,
CCCCCn1c(N2CCN(c3cccc(Cl)c3)CC2)nc2c1c(=O)[nH]c(=O)n2C,0,0,0,0,0,-,
CC(NC(=O)CCNS(=O)(=O)c1ccc2c(c1)oc(=O)n2C)c1ccccc1 (configuration not stated),0,0,0,0,0,-,
SMILES,Calb FLC,Beta cell apopt,Mdm2-MdmX inh,CSC inhib,MPTP block,Mdm2 MdmX conf,others
NC(=S)N1OC[C@@H]2COc3ccc4ccccc4c3[C@@H]21,0,0,69,0,0,53,Full FLuc ctr=46
O=C(CNC(=O)c1ccc2c(c1)OCO2)N/N=C/c1cc(Br)ccc1O,0,81,52,-,0,58,Full FLuc ctr=47
COc1ccc(NC(=O)CC2Oc3ccccc3NC2=O)c(OC)c1 (configuration not stated),0,0,0,0,0,-,
COCCNC(=O)/C(C#N)=C/c1ccc(O)c([N+](=O)[O-])c1,0,0,0,0,0,-,
CC(C)c1ccc(NC(=O)Cc2c(C(=O)O)n(C)c3ccccc23)cc1,0,0,0,0,0,-,
CC(C)OC(=O)c1cc(C(=O)c2cc(Br)ccc2O)coc1=N,0,0,0,0,0,-,
N#Cc1c(N)nc(-c2ccccc2)nc1-c1ccccc1,0,0,56,0,0,0,
N#Cc1ccc(CN2CCN(C(=O)C3CC(=O)N(c4ccccc4F)C3)CC2)cc1 (configuration not stated),-,0,0,0,0,-,
CC(=O)N1c2ccc(S(=O)(=O)N3CCCCC3)cc2CC1C(=O)NCc1cccc(Cl)c1 (configuration not stated),0,-,0,0,0,-,
CC(C)=CCC/C(C)=C/CNC(=O)C[C@H]1C[C@H](C(=O)N2CCOCC2)[C@@]2(C)c3[nH]c4ccc(Cl)cc4c3CCN2C1=O,-,-,88,-,0,0,
CCOC(=O)C1=C[C@@H](C(C)(C)C)N(S(=O)(=O)c2ccc(C)cc2)[C@H]1c1cccc(Cl)c1,-,-,-,-,0,-,
COc1ccc(C(=O)O/N=C(\N)Cc2ccc(Cl)cc2)cc1OC,0,0,100,0,0,93,Full FLuc ctr=42
O=C(NCCN1CCCC1)c1ccc(Cn2c(=S)[nH]c3cc4c(cc3c2=O)OCO4)cc1,0,0,0,0,0,-,
Cc1nc(-c2ccccc2)sc1C(=O)NS(=O)(=O)c1ccc(CN2CCN(c3ccccc3)CC2)cc1,-,-,-,-,0,-,
Cc1c(C#N)c(NC(=O)CCl)n(Cc2ccccc2)c1C,97,0,94,0,0,86,Full FLuc ctr=38
COc1ccc(CCn2c(N3CCN(C)CC3)nc3c2c(=O)[nH]c(=O)n3C)cc1,0,0,0,0,0,-,
COc1cc(SC)ccc1C(=O)Nc1ccc2c(c1)CCC2,0,0,0,0,0,-,
Cc1cccc(OCC(=O)Nc2ccc(N3CCN(S(C)(=O)=O)CC3)cc2)c1C,0,0,96,-,0,0,
COc1ccccc1N1CCN(Cc2ccc(O)c3ncccc23)CC1,0,139,77,-,0,67,Full FLuc ctr=0
NCCCn1c(C(=O)c2cc(Cl)c(N)c(Cl)c2)c2ccc([N+](=O)[O-])cc2[n+]1[O-],0,86.9,65.8,0,0,53.5,Full FLuc ctr=63.3
COc1ccc(-c2oc3cc(O)c(OC)c(O)c3c(=O)c2OC)cc1,0,-,0,0,0,-,
COC(=O)[C@]12CCCCC=C1N(Cc1cccc3ccccc13)C(=O)[C@H](CC(=O)N1CCCCC1)C2,-,-,-,-,0,-,
Nc1ccc(C#Cc2c(-c3ccsc3)oc3ccc(N4CCOCC4)cc23)cc1,0,-,0,0,0,-,
CCOC(=O)C1CCN(C(=S)Nc2cccc(C)c2C)CC1,0,0,0,-,0,-,
O=C(CN1CC(c2ccccc2)CC1=O)N/N=C/c1cc(Br)ccc1O (configuration not stated),0,0,62,0,0,65,Full FLuc ctr=43
CCN(CCCNC(=O)CCCOc1cc(=O)n(C)c2ccccc12)Cc1ccccc1,0,0,52,0,0,0,

# High-throughput results deposited in PubChem by several laboratories.
